Screening results (PubChem BioAssay)
In the library only some 21% were active in any assay of this set; here they are far more common.
HCV inh: inhibitors of hepatitis C virus infection. 340,000 tested, 3.4% active. Potency, µM (titrated, usually from 41.8 µM), actives largely listed as inhibitors. Huh7.5.1 HCVcc-Cre infection, luciferase reporter, 44 h
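Infectious HCVcc-Cre (~0.5 moi) was added to cells just after compound, with cells seeded 4 h earlier at 1,000 per well. Luciferase activity after 44 h culture reported infection; substrate was incubated 15 min at room temperature before reading.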
Pf growth 96h: P. falciparum growth inhibition at 96 hour, primary screen for plastid delayed-death inhibitors; AID 504834; Potency, µM (highest dose often 28.7 µM), usual class: inhibitors; P. falciparum luciferase reporter growth, 96 h; 320,000 tested, 6.9% active
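Two parasite generations (96 h, 37 C, 5% CO2) of compound exposure in infected erythrocytes (0.05% parasitemia, 2% hematocrit). Luciferase-reporter P. falciparum; decreased luminescence indicates inhibited growth, aimed at apicoplast-acting delayed death.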
Pf growth 48h: P. falciparum growth inhibition at 48 hours (one generation). P. falciparum luciferase growth in erythrocytes, 48 h. Potency, µM (titrated, usually from 28.7 µM), most hits filed as inhibitors. 310,000 tested, 5.9% active. AID 504832
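Luminescence readout; reporter = integrated firefly luciferase in P. falciparum. RBC culture at 2% hematocrit, 0.1% parasitemia final, 37 C/5% CO2; decreased signal taken as growth inhibition.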
Shiga inhibitor: Shiga toxin inhibition. Vero cells, Shiga toxin protein synthesis inhibition reporter. inhibition, % at 38.7 µM. AID 2315. 290,000 tested, 9.2% active; in the data active means inhibition mostly above about 28%, no sharp cut-off; inactive means mostly below about 43%
HCMV antiviral: blocks human cytomegalovirus replication | 410,000 tested, 4.5% active | activity change, negative = inhibition, % at 57.5 µM | HFF cells, HCMV-luciferase reporter, 72 h; stronger effect = lower value; in the data active means activity change below about -60%; inconclusive means no clear call, values can overlap the other calls; inactive means above about -39%
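Luciferase read-out from HCMV-luciferase-infected HFFs (MOI 1 PFU/cell) 72 h post infection at 37C; compounds added after 16 h cell attachment; activity normalized between buffer-only basal and Salinomycin (10uM) inhibitor controls.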
CHX counter: counter-screen hit for Shiga toxin inhibitors, cycloheximide; cell reporter, cycloheximide protein synthesis inhibition counterscreen; 300,000 tested, 12% active; max response, %; in the data active means max response mostly above about 13%, no sharp cut-off; inactive means mostly below about 14%; further: read at 38.3 µM for the half of the compounds with a filed dose
A number is an active result; - = inactive; ? = inconclusive; . = not tested or not shown; [ ] = another dose, or the depositor's remark. Unless noted, the call rests on the fitted dose curve; in most records, active means well fitted inhibition curve with a large enough effect; inconclusive means small, poorly fitted or top-dose-only effect, or another doubt; inactive means no such curve, though single readings can be large or run the other way.

SMILES	HCV inh	Pf growth 96h	Pf growth 48h	Shiga inhibitor	HCMV antiviral	CHX counter
COc1cc(/C=C/C(=O)OC(C)C(=O)Nc2c(C)n(C)n(-c3ccccc3)c2=O)ccc1OCC#N (stereo unspecified)	-	-	-	-	-	-
N#Cc1ccc(C(=O)N2CCC3CC2c2cc(-c4ccc(F)cc4)ccc23)cc1 (stereo unspecified)	35.5µM	.	.	.	-	.
CCCOc1ccc(/C=C/C(=O)NC2CCCCC2)cc1	?	-	?	-	-	-
CC(CN(C)C)C(C)(O)Cc1ccc(Cl)cc1 (stereo unspecified)	.	-	-	-	.	-
COc1ccccc1N1CCN(C(=O)COc2ccc(Cl)cc2Br)CC1	?	8.3µM	-	-	-	-
CSCC(C)N1CCC(n2nccc2NC(=O)CCc2ccccc2)CC1 (stereo unspecified)	-	-	-	-	-	-
Cc1c(CN2CCc3c([nH]c4ccccc34)C2C2CCCCC2)cnn1C (stereo unspecified)	-	5.9µM	?	-	-	-
Cc1sc(NC(=O)COc2ccccc2)c(C#N)c1C	-	-	-	95.6	-	41.4
Cc1ccc(NC(=O)CC(=O)c2ccc([N+](=O)[O-])cc2)cc1S(=O)(=O)Nc1cccc(Cl)c1	10µM	?	?	-	?	-
CC(C)C(=O)NC(Nc1cccc([N+](=O)[O-])c1)C(Cl)(Cl)Cl (stereo unspecified)	-	-	1.9µM	-	-	-
Cc1cccc(OCC(=O)Nc2sc3c(c2C#N)CCC3)c1	?	-	-	60.2	-	21.2
O=C(Cc1ccccc1)Nc1ccc(-c2nnc(-c3ccco3)o2)cc1	?	-	-	-	-	17.1
Cc1[nH]nc(Nc2ccc(C(C)C)cc2)c1[N+](=O)[O-]	-	-	-	55	-	57
NC(N)=N/N=C/c1cccc(Cl)c1Cl	-	2.1µM	1.7µM	-	?	-
CCOC(=O)c1ccccc1Nc1cn(C(C)=O)c2ccccc12	-	?	.	-	-	-
Cc1ccc(-c2cc(C(F)F)n3ncc(C(=O)N4CCC5(CC4)OCCO5)c3n2)cc1	?	?	.	-	-	-
CC1CCc2nn(CC(=O)NCc3ccc(F)cc3)cc2C1 (stereo unspecified)	-	9.3µM	-	-	-	-
COc1ccccc1OC[C@H](O)CO	-	-	-	-	-	-
CC1CCc2c(sc3ncnc(N4CCOCC4)c23)C1 (stereo unspecified)	-	-	?	-	-65	-
O=[N+]([O-])c1cccc(-c2cn3nc(-c4ccccc4)c(-c4ccccc4)nc3n2)c1	-	?	9.3µM	-	-	-
Cc1ccc(CNC(=O)CCCn2nc(C)n3c(cc4sccc43)c2=O)cc1	.	.	.	.	-	.
Cc1ccc(Cl)cc1NCc1nnc2n1CCCCC2	.	.	.	.	-	.
COc1cccc(-n2c(/C=C/c3ccccn3)nc3ccccc3c2=O)c1	-	-	?	-	?	-
O=C(Nc1ccc([N+](=O)[O-])cn1)c1cccnc1	-	-	-	.	-	-
O=C(Nc1cccc(Cl)c1)O/N=C\c1ccncc1	-	-	-	-	-	-
SMILES	HCV inh	Pf growth 96h	Pf growth 48h	Shiga inhibitor	HCMV antiviral	CHX counter
C/C(=N\NC(=O)c1ccncc1)c1ccc(NC(=O)c2ccc(Cl)cc2)cc1	-	-	-	97	-	57
N#Cc1[nH]nc2nc[nH]c(=O)c12	.	.	.	.	-	.
Cc1occc1C(=O)N/N=C/c1c[nH]c2ccccc12	-	-	-	96.0	-	47.6
CCOC(=O)C1CCCCN1Cc1cccc(OC)c1OC (stereo unspecified)	-	-	.	-	-	-
O=[N+]([O-])c1cccc(S(=O)(=O)NCCc2cccs2)c1	-	10µM	-	-	-	-
COc1ccc(N2CCN(C(=O)c3cn(Cc4ccccc4)nc3-c3cccnc3)CC2)cc1	-	10µM	?	.	-	.
CCOc1ccccc1NC(=O)c1ccccc1-c1nc(-c2ccccc2)no1	?	8.3µM	?	-	-	27
CCC(=O)N1CCN(c2ccccc2NC(=O)COc2ccc(C(C)C)cc2)CC1	?	?	10µM	-	?	-
Cn1ncc(Cl)c(Oc2ccc(C(C)(C)C)cc2)c1=O	-	?	-	-	-	20.3
Cc1cccc(N2C(=O)/C(=C/N3CCN(C(=O)c4ccco4)CC3)C(=O)NC2=S)c1	-	-[5.75 µM]	-	-	-	-
Cn1c(=O)c2c(nc(Oc3ccc4c(c3)OCO4)n2Cc2ccc(F)cc2)n(C)c1=O	-	?	-	-	-	-
CCCCC(=O)N(CCOC)c1nnc(-c2ccccc2C)s1	1.8µM	-	?	-	-	-
CCOc1ccc(S(=O)(=O)Nc2ccc(OC)c(Cl)c2)c2cccnc12	.	.	.	.	-	.
COCC(C)NC(=O)CSc1nc2cc(S(=O)(=O)N3CCCCC3)ccc2o1 (stereo unspecified)	-	?	?	.	-	.
COc1ccc(Cl)cc1NC(=S)NCCSc1ccc(C)cc1	?	11.7µM	-	-	?	-
COc1ccc(C(C)=O)cc1COC(=O)c1ccc2c(c1)OCCO2	11µM	-	-	.	-	.
CC(C)(C)S(=O)(=O)N1C[C@@H]2CC/C=C\C/C(c3ccccc3)=C\2[C@H]1CCO	-	.	.	.	-	.
Cc1ccc(-n2c(C)c([N+](=O)[O-])c3ccc(O)cc32)cc1	.	?	?	-	?	-
Cc1ccc(OCC(=O)NCCNC(=O)c2ccncc2)cc1	-	-	-	-	-	-
CCCCOc1cccc(C(=O)NC(=S)Nc2cccnc2)c1	-	-	-	-	-	-
Cc1cccc(NC(=O)c2n[nH]c([N+](=O)[O-])c2Br)c1C	-	?	-	67	-	22
COc1ccc2c(=O)c(-c3ccc4c(c3)OCO4)coc2c1	-[8.37 µM]	-	-	76	-	68
CCOc1ccc(Oc2ccccc2NC(=O)CN2C(=O)NC3(CCCC3)C2=O)cc1	-	-	-	.	-	.
C=CC[C@H]1C(C(=O)OCC)=CC[C@@H](c2ccccc2)N1S(=O)(=O)c1ccc(C)cc1	.	.	.	.	-	.
CC(C)(C)OC(=O)N1CCC(CC2CC(c3ccccc3)=NO2)(C(=O)NCc2ccccc2)CC1 (stereo unspecified)	-	?	0.26µM	.	-	.
SMILES	HCV inh	Pf growth 96h	Pf growth 48h	Shiga inhibitor	HCMV antiviral	CHX counter
Cc1ccccc1C(=O)Nc1nnc2n1CCS2	.	.	.	.	-	.
CSc1ccc(CN(C)C(=O)CNC(=O)c2sc3ccccc3c2Cl)cc1	?	-	-	-	-	-
CC(C)c1ccc(CNc2ncccn2)cc1	-	-	-	41.7	-	39.5
CCN(CC)C(=O)Oc1ccc2c(=O)c(-c3ccc(OC)cc3)coc2c1	?	-	-	83	-	45
O=C(COC(=O)c1cccnc1Cl)NCc1cccs1	-	-	-	-	-	37
Cn1nc(C(=O)Nc2cc(Cl)ccc2N2CCCC2)c2ccccc2c1=O	?	13µM	12µM	.	-	.
